5HT1a antag = human 5-HT1a receptor antagonists, primary screen, cell-based, CHO, Ga15 NFAT-bla reporter | 5-hydroxytryptamine receptor 1A (Homo sapiens), P08908 | CHO 5-HT1a Ga15 NFAT-bla reporter, antagonist mode | inhibition, % at 10 µM | 62,000 tested, 0.68% active | AID 612, 2007;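 active = inhibition above the mean of all tested compounds plus 3 SD, cut at about 43% in these data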;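 note: receptor stimulated by 5-CT agonist at 100 nM near EC80; beta-lactamase reporter measured by ratiometric fluorescence of a cleavable substrate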
Her2 expr inh = inhibitors of Her2 protein expression, primary screen, SKBR-3 cells, AlphaScreen, 66K library. 65,000 tested, 0.69% active. HER2 level % of control, % at 10 µM. Receptor tyrosine-protein kinase erbB-2 (Homo sapiens), P04626. SKBR-3 HER2 protein level, 18-24 h; active compounds read low;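 active = HER2 level under 5% of the carrier-only control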;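 note: 100% = DMSO carrier and 0% = 500 nM PU-H71 HSP90 inhibitor; lower value means stronger loss of Her2 protein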
5HT1E ag = 5-HT1E receptor agonists, primary screen, cell-based, HTS; 5-hydroxytryptamine receptor 1E (Homo sapiens), P28566; CHO 5-HT1E Ga15 NFAT-bla reporter, FRET; 0% DMSO wells, 100% control agonist wells; activation, % at 6 µM; 65,000 tested, 0.69% active;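 active = activation above a set limit, the screen-wide mean activation plus 3 SD, cut at about 8.5% in these data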;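 note: 100% = positive control agonist at 1 µM giving full maximal response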
Target sequence (P28566 whole entry, looked up): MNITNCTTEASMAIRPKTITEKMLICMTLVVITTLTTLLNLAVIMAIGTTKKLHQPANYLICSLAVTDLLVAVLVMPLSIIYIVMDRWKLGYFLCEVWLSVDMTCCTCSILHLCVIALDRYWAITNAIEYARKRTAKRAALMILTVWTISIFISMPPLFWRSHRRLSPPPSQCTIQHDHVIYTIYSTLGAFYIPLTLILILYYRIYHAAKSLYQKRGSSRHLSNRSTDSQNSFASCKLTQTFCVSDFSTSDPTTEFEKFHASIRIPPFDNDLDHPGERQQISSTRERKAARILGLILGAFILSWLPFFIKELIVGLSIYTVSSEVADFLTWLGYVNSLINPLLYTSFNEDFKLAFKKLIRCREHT
5HT1E antag = 5-HT1E receptor antagonists, primary screen, cell-based, HTS. 5-hydroxytryptamine receptor 1E (Homo sapiens), P28566. CHO 5-HT1E Ga15 NFAT-bla reporter, FRET, antagonist. inhibition, % at 6 µM. 65,000 tested, 0.99% active;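 active = inhibition above a set limit, the mean inhibition across every tested compound plus 3 SD, cut at about 29% in these data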;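 note: signal is the 460 over 535 nm emission ratio of beta-lactamase substrate; 0% = agonist plus DMSO wells and 100% = wells without agonist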
5HT1a ag = human 5-HT1a receptor agonists, primary screen, cell-based, CHO, Ga15 NFAT-bla reporter; 65,000 tested, 0.56% active; 5-hydroxytryptamine receptor 1A (Homo sapiens), P08908; CHO 5-HT1a Ga15 NFAT-bla reporter, FRET ratio; 0% basal, 100% maximal reference agonist; activation, % at 10 µM; AID 567, 2006;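 active = activation above the screen-wide mean activation plus 3 SD, cut at about 19% in these data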;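 note: 0% = DMSO wells and 100% = 5-CT at EC100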
* = called active by the depositor; . = no result shown. Hits are enriched below; roughly 3% of the tested compounds scored in any of these assays.

SMILES	5HT1a antag	Her2 expr inh	5HT1E ag	5HT1E antag	5HT1a ag
Cc1ccc(C2C3CN(C(C)C)CC=C3C(C#N)=C(N)C2(C#N)C#N)cc1 (configuration not stated)	.	52	4	-18	32*
O=c1cc(-c2c(F)c(F)c(F)c(F)c2F)oc2c(F)c(F)c(F)c(F)c12	99*	.	-2	102*	-10
Cc1c(C#N)c(N)c(C(=O)c2ccccc2)n1Cc1ccccc1	.	-32*	.	.	.
O=S(=O)(c1ccc2oc(-c3ccncc3)nc2c1)c1ccc2oc(-c3ccncc3)nc2c1	-16	89	1	-14	27*
Cc1cc(-n2c(=O)c(C#N)cc3c(=O)n4cccc(C)c4nc32)no1	-21	102	3	-4	49*
CS(=O)(=O)NCCOc1ccc(S(=O)(=O)N2CCCc3ccccc32)cc1	12	76	0	12	0
N#C/C(=C/c1ccc(N2CCCCCC2)o1)c1ccc(F)cc1	87*	-14*	0	90*	-5
CCOc1ccc(N2CCn3c2nc2c3c(=O)n(CCc3ccccc3)c(=O)n2C)cc1	-8	87	0	-6	0
COc1ccc(OC)c(C2C3CN(C(C)C)CC=C3C(C#N)=C(N)C2(C#N)C#N)c1 (configuration not stated)	-4	73	2	-16	7
COc1ccccc1-c1nnc(SCC(=O)OC(C)C)o1	-10	109	0	-6	-1
O=C(CCN1CCOCC1)Nc1c(-c2ccccc2)c2cc(Br)ccc2[nH]c1=O	-13	88	0	5	-1
Cc1ccc(N2C(=O)CC(N3CCN(C4CCc5ccccc5C4)CC3)C2=O)cc1 (configuration not stated)	14	112	0	9	20*
CC(C)(C)NC(=O)C(c1ccco1)N(C(=O)Cn1nnc(-c2ccc(F)cc2)n1)c1cccc(F)c1 (configuration not stated)	-3	85	10*	8	-1
O=C(c1ccc(Cn2cc(Br)cn2)o1)n1cccn1	-4	86	0	8	-4
Cc1ccc(-n2c(Cc3cccn3C)nnc2SCC(=O)NCc2ccc3c(c2)OCO3)cc1	2	60	0	-12	-4
COc1ccc(OC)c(NC2=NC3(CCCC3)N=C(N)N2)c1	0	72	0	2	0
CCCN(C#N)c1nc(NCC)nc(NC(C)C)n1	8	248	1	29*	-1
Cn1cc(S(=O)(=O)Nc2ccc(Br)cc2F)c(=O)n(C)c1=O	-3	107	0	5	-4
Cc1noc(C)c1COc1cccc(C(=O)OCC(=O)N2CC(=O)Nc3ccccc32)c1	32	94	-1	38*	-2
COc1ccccc1N(CC(=O)NCc1cccnc1)S(C)(=O)=O	2	106	0	1	-2
C=CCn1cnc2c(c1=O)c1nc3ccccc3nc1n2/N=C/c1cccc(OC)c1OC	-19	96	0	-13	1
CCOc1ccccc1OCC(O)CNC (configuration not stated)	-8	81	2	-1	0
O=C(NCc1ccco1)c1cccc2c1C(=O)N(C1CCCCC1)C2	14	123	1	30*	2
C=C(C)CC1Nc2ccccc2NC1CC(=C)C (configuration not stated)	0	133	0	0	-1
CCC1(CC)C(=O)C(C)(C)C(=O)OC1c1cccs1 (configuration not stated)	-2	113	-1	-10	-1
SMILES	5HT1a antag	Her2 expr inh	5HT1E ag	5HT1E antag	5HT1a ag
CCCCOc1ccc(-c2nnc(N)s2)cc1	.	108	0	-3	1
CN1CCN(C2=C(Cl)C(=O)N(Cc3ccccc3)C2=O)CC1	3	141	17*	5	0
COc1ccc(/C=N/n2cncn2)cc1CSc1ccccn1	.	124	16*	-8	0
CCNc1nc(N)c(C(=O)c2ccc(Cl)s2)s1	56*	36	0	23	1
CC1Oc2ccccc2N(CC(=O)N2CCCc3ccccc32)C1=O (configuration not stated)	14	108	1	3	41*
CCn1c(CNC(=O)c2ccco2)nnc1SCC(=O)Nc1cc(C(F)(F)F)ccc1Cl	5	.	0	3	54*
O=S(=O)(NC1CC1)c1ccc(S(=O)(=O)N2CCCC3(CCCCC3)C2)cc1	1	90	0	29*	3
COc1ccc(CN(C#N)c2nc(SC)nc(N(C)C)n2)cc1	.	179	0	-16	-2
COC(=O)c1ccc(Oc2cc(C)nc(-n3nc(C)cc3C)n2)cc1	65*	69	-1	90*	-3
Cc1cc(C(=O)N2CCN(C(c3ccccc3)c3ccccc3)CC2)no1	-4	90	-1	-2	1
COc1cc(OC)c(OC)cc1CNC1CCCCCC1	8	103	0	18	33*
CCOC(=O)N1CCN(c2ncnc3c2oc2nc(CC(C)C)c4c(c23)CCC4)CC1	-2	38	0	-5	-4
Cc1cc(C2=CC(C)(c3cc(C)oc3C)Nc3nc(C(F)(F)F)nn32)c(C)o1 (configuration not stated)	60*	98	-1	16	-5
COc1ccc(Cl)cc1NC(=O)CSc1nnc(-c2ccncc2)n1CC1CCCO1 (configuration not stated)	3	64	0	-2	1
COc1ccc(OC)c(NC(=O)C2C3CC4OC(=O)C2C4C3)c1 (configuration not stated)	-5	111	0	0	-1
O=C(O)c1ccccc1C(=O)N1CC=C(c2ccccc2)CC1	1	94	12*	-5	7
c1ccc2c(c1)oc1c(NCCCn3ccnc3)ncnc12	-5	74	0	3	-1
COC(=O)C(C)Sc1nc2c(c(=O)n1-c1ccccc1)SCC2 (configuration not stated)	-10	.	-1	5	36*
CC(C)CC1(C)NC(=O)N(CCN2C(=O)c3ccccc3C2=O)C1=O (configuration not stated)	-4	113	0	-6	1
